Source: PubChem BioAssay (Tox21)
Results filed as inconclusive are left out. Unmarked numbers belong to inactive results. The source made the active and inactive calls. The call rests on the fitted dose curve.

test: cAMP Responsive Elements (CRE) small molecule agonists, cell-based qHTS assay (AID 1963590); settings: CRE-bla HEK293T, beta-lactamase FRET ratio, 3 h; series mostly up to 92.4 µM; activation: at the top concentration
Excerpt: U.S. Tox21 Program National Center for Advancing Translational Sciences [NCATS] Division of Preclinical Innovation [DPI] U.S. Environmental Protection Agency [EPA] National Institutes of Environmental Health Sciences [NIEHS] National Toxicology Program [NTP] U.S. Food and Drug Administration [FDA] Tox21 Assay Overview: CREB (cyclic-AMP Responsive Element Binding Protein) is a cellular transcription factor. It binds to certain DNA sequences called cAMP Responsive Elements (CRE) and regulates the transcription of the genes. […] This cell line can be used to find agonists/antagonists of the cyclic AMP signaling pathway. The activation of the report gene under culture conditions can be detected by fluorescence intensity. This cell line has been used to screen the Tox21 10K compound library to identify agonists that induce oxidative stress.
Tox21 Assay Protocol Summary: CRE-bla Hek 293T cells were suspended in assay medium (DMEM containing 10% dialyzed FBS, 0.1 mM NEAA, 1 mM sodium pyruvate and 25 mM HEPES) and dispensed at 2,000 cells/5 uL /well into 1536-well black wall/clear bottom plates using a Multidrop Combi (ThermoFisher Scientific, Waltham, MA) dispenser. After the assay plates were incubated at 37 C/5% CO2 for 18 hrs, 23 nL of compounds dissolved in DMSO, positive controls or DMSO only was transferred to the assay plate by a pintool workstation (Kalypsys, San Diego, CA). After the plates were incubated at 37 C/5% CO2 for 3 hrs, 1 uL of LiveBLAzer B/G FRET substrate (Invitrogen, Carlsbad, CA) was added to each well using Bioraptr Flying Reagent Dispenser (FRD, Aurora Discovery, San Diego, CA). The plates were incubated at room temperature for 2 h.
On the % scale 0 is the no-effect control and ±100 the full control effect.

For `CC/C(=C(/CC)c1ccc(O)cc1)c1ccc(O)cc1`, the Potency was “inactive”.
With `CC(=O)CC(=O)Nc1ccccc1C` the Potency was “inactive”.
For `c1ccc2sc(SSN3CCOCC3)nc2c1`, the Potency was “inactive”.
With `O=C1OC2(c3cc(Br)c(O)c(Br)c3Oc3c2cc(Br)c(O)c3Br)c2c(Cl)c(Cl)c(Cl)c(Cl)c21` the Potency was “inactive”.

Compared with `CC(=O)CC(=O)Nc1ccc2[nH]c(=O)[nH]c2c1`, `CNC(=O)Nc1ccc(Cl)c(Cl)c1` is lower in “activation” value: -0.128% for the first, -1.92% for the second.

Going from `O=C(c1ccc2c(c1)C(=O)OC2=O)c1ccc2c(c1)C(=O)OC2=O` to `CC(=O)c1cccc([N+](=O)[O-])c1`, the “activation” value falls from 1.24% to 0.13%.

Compared with `NC(=O)Nc1ccc(Cl)cc1`, `FC(F)(F)c1cccc(Cl)c1` is lower in “activation” value: 2.39% for the first, -0.62% for the second.

Going from `CCCCOCCOCCOCCCC` to `CCCCCCCCCCCCCCC(=O)O`, the “activation” value falls from -0.402% to -1.4%.

Going from `COc1nc(N)nc2nc[nH]c12` to `Cc1cc(C)c(C)c(O)c1`, the “activation” value falls from 3% to -0.277%.

Going from `CCC(C)C(=O)OCCc1ccccc1` (stereo not given) to `c1ccc2nccnc2c1`, the “activation” value falls from 0.42% to 0.0672%.

Going from `Cc1ccc(C(C)NC(=O)[C@@H](NC(=O)OC(C)C)C(C)C)cc1` (stereo not given in full) to `Cc1cc(C)c(C(=O)O)c(C)c1`, the “activation” value falls from 0.623% to -1.28%.

First: CC/C=C/CCO
Second: C=CC(=O)CCCCC
The “activation” value of the first is lower: -2% for the first, 0.666% for the second.

First: Nc1cc([N+](=O)[O-])ccc1Cl
Second: CC1CC(=O)CC(C)(C)C1 (stereo not given)
The “activation” value of the first is higher: 0.128% for the first, -0.0409% for the second.

First: CC(C)S
Second: CC(C)N=C=NC(C)C
The “activation” value of the first is lower: -0.981% for the first, 0.313% for the second.

Compared with `C=C(C)[C@@H]1CC[C@@H](C)C[C@@H]1O`, `C=C(C)C(=O)OCCC(C)OC(=O)C(=C)C` (stereo not given) is lower in “activation” value: 1.27% for the first, -0.811% for the second.

First: C#CC(O)CCC (stereo not given)
Second: CCO[Si](C)(OCC)OCC
The “activation” value of the first is lower: -1.44% for the first, 0.204% for the second.

For `C1CN(CCOCCN2CCOCC2)CCO1`, the “activation” value was 0.0066%.

Compared with `O=C(O)[C@@H](O)[C@H](O)[C@H](O)[C@@H](O)C(=O)O`, `CC(=O)NCc1c(I)c(NC(C)=O)c(I)c(C(=O)O)c1I` is higher in “activation” value: -0.621% [at 42.5 µM] for the first, 0.573% [at 42.5 µM] for the second.

Going from `CO[C@@H]1[C@@H](O[C@@H]2O[C@H](C)[C@@H](O[C@H]3C[C@@](C)(O)[C@@H](O)[C@H](C)O3)[C@H](N(C)C)[C@H]2O)[C@@H](CC=O)C[C@@H](C)[C@@H](O[C@@H]2CC[C@H](N(C)C)[C@@H](C)O2)/C=C/C=C/C[C@@H](C)OC(=O)C[C@H]1OC(C)=O` to `O=c1[nH]cnc2c1ncn2[C@@H]1O[C@H](CO)[C@@H](O)[C@H]1O`, the “activation” value rises from -1.92% [at 42.5 µM] to 0.0276% [at 42.5 µM].

First: CCCCCCCC(OC)OC
Second: Cc1cccc(C)c1NC(=O)CN1CCCCCC1
The “activation” value of the first is lower: -0.395% [at 42.5 µM] for the first, 0.0123% [at 42.5 µM] for the second.

First: O=c1[nH]c2cc(C(F)(F)F)c(N3CCOCC3)cc2n(CP(=O)(O)O)c1=O
Second: Cn1cc(S(C)=O)c(=O)c2ccc(F)cc21 (stereo not given)
The “activation” value of the first is lower: -0.0515% [at 42.5 µM] for the first, 1.06% [at 42.5 µM] for the second.

Going from `CC(=O)c1cc2ccccc2s1` to `Clc1ccc2c(c1)Nc1ccccc1S2`, the “activation” value falls from -0.0752% [at 42.5 µM] to -0.456% [at 42.5 µM].

With `Nc1cc(=O)[nH]c(N)n1` the “activation” value was 0.194% [at 42.5 µM].
